Measured values: PubChem BioAssay
The other results are listed elsewhere or left out. Activity calls are given as the source filed them.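 How the source made its calls, unless noted: active means mean inhibition above a cutoff equal to the average over all tested compounds plus one standard deviation (cut at about 70% in these data); inactive means the rest.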

How the values were obtained:
[1] = target: Photoreceptor-specific nuclear receptor (Homo sapiens) (UniProt Q9Y5X4); assay: retest of NR2E3-NCOR disrupting agonists – cell-based, luminescence, CHO-S two-hybrid, confirmation (AID 624378;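 active means average inhibition above a cutoff equal to the mean inhibition of all tested compounds plus one SD, cut at about 70% in these data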;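 further: 0% = DMSO in NR2E3 cells and 100% = DMSO in cells lacking NR2E3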); conditions: CHO-S mammalian two-hybrid NR2E3-NCOR, luciferase luminescence; at 3.98 µM; hits give high values
Sequence of Photoreceptor-specific nuclear receptor (Homo sapiens) (Q9Y5X4 whole entry, looked up, the tested form may be a part): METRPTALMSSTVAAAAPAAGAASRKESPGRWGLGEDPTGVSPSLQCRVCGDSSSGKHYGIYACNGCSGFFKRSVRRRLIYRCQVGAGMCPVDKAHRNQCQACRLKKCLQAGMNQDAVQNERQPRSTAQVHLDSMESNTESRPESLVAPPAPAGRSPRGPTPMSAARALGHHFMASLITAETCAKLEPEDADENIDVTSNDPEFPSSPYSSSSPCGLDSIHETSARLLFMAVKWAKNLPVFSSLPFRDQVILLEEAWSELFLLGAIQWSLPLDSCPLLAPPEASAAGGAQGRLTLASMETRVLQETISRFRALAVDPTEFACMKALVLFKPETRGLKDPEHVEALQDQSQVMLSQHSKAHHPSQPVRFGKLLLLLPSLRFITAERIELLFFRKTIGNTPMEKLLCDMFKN

[2] = nonselective effects on VP16 transactivation – cell-based, luminescence, CHO-S, high throughput, counter-screen for NR2E3 agonist project, confirmation (AID 624379); conditions: CHO-S GAL4-VP16 luciferase reporter, at 3.98 µM, hits give high values;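 further: luciferase from a UAS reporter driven by GAL4-VP16 transactivation; 0% = DMSO with VP16-transfected cells and 100% = DMSO with cells lacking VP16; higher means less reporter light so more repression of VP16 activity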
[3] = target: Receptor-interacting serine/threonine-protein kinase 2 (Homo sapiens) (UniProt O43353); assay: inhibitors of RIPK2 association with NOD2 – fluorescence, CHO cells, BLA complementation, triplicate, confirmation (AID 624370;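 active means mean inhibition across replicates above a set limit taken from the earlier primary screen, cut at about 21% in these data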;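 further: 0% = DMSO-only wells and the high end = clavulanate BLA-blocked wells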); conditions: CCF4 FRET, at 4.98 µM, hits give high values
Sequence of Receptor-interacting serine/threonine-protein kinase 2 (Homo sapiens) (O43353 whole entry, looked up): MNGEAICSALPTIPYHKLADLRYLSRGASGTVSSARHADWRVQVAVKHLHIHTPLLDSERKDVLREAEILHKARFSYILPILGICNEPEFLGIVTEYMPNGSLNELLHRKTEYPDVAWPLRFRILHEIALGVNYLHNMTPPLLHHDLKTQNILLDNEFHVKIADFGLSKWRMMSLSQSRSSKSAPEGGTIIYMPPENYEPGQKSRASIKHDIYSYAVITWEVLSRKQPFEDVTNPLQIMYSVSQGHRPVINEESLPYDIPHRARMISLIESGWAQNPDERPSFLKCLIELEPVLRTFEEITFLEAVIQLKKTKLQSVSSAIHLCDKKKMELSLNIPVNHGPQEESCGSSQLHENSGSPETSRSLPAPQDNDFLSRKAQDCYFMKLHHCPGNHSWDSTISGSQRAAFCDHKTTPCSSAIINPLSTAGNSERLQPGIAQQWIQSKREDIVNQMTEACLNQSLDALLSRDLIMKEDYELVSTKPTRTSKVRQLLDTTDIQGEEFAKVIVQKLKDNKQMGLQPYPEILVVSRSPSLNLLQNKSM

[4] = BLA reporter readout interference – cell-based, CHO-K1 CMV-bla, CCF4 FRET, fluorescence, artefact control for NOD2-RIPK2 interaction inhibitor project, confirmation (AID 624371;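 active means mean inhibition above the low-control mean inhibition plus three low-control SD, cut at about 11% in these data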;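 further: 0% = DMSO only wells and 100% = clavulanate high control wells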); conditions: CCF4 FRET ratio, counterscreen, at 4.98 µM, hits give high values

Row | Compound | inhibition [1] | inhibition [2] | inhibition [3] | inhibition [4]
1 | O=C(c1ccc(N2CCCC2=O)cc1)N1CCN(c2ccc(C(F)(F)F)cc2[N+](=O)[O-])CC1 | 93.2% (active) | 74.9% (active) |  | 
2 | CSc1ncccc1C(=O)Nc1nc2ccc(F)cc2s1 | 68.5% (inactive) | 25.2% (inactive) |  | 
3 | COc1cccc(CNS(=O)(=O)c2ccc3c(c2)CC(C)N3C(=O)C2CCC2)c1 (stereo not drawn) | 73.3% (active) | 58.5% (inactive) |  | 
4 | S=C(NCC1CCCO1)N1CCN(c2ccc(Cl)c(Cl)c2)CC1 (stereo not drawn) | 89.2% (active) | 73.3% (active) |  | 
5 | CN(C)C(=S)N=c1ssc(=S)n1Cc1ccco1 | -16.6% (inactive) | -46.1% (inactive) |  | 
6 | Cc1csc(NC(=S)Nc2cccc(Cl)c2)n1 | -131% (inactive) | -129% (inactive) |  | 
7 | Cc1cccc(N2CCN(C(=O)c3cccc(S(=O)(=O)N4CCc5ccccc5C4)c3)CC2C)c1 (stereo not drawn) | 52% (inactive) | 49% (inactive) |  | 
8 | N#Cc1c(-c2ccccc2)nc(SCc2cccc(C(F)(F)F)c2)[nH]c1=O | 43.6% (inactive) | 30.9% (inactive) |  | 
9 | O=C(NC1=CC(=O)c2ccccc2C1=O)c1ccccc1 | 6.41% (inactive) | 17.1% (inactive) | 89% (active) | -4.54% (inactive)
10 | CNC(=O)c1sc(Nc2ccc(OCc3ccccc3)cc2)nc1C | 37.7% (inactive) | 30% (inactive) |  | 
11 | Cc1nc(-c2ccc(F)cc2)c(CC(=O)Nc2cc(S(=O)(=O)N3CCCCC3)ccc2C)s1 | 56.8% (inactive) | -7.22% (inactive) |  | 
12 | COCCNc1nc(-n2nc(C)cc2C)nc2sc3c(c12)CCCC3 | -8.21% (inactive) | -32% (inactive) |  | 
13 | O=C(CSc1ncn[nH]1)Nc1nc(-c2cccc([N+](=O)[O-])c2)cs1 |  |  | 2.59% (inactive) | 3.63% (inactive)
